Assay results as given in PubChem BioAssay (NCI).
This is part of a sample that, as a whole, favours compounds with a hit. Of some 79,000 tested, about 15% had one in any assay. Values without a mark were called inactive. Activity calls are given as the source filed them. Rule as the data show it: active = growth inhibition above about 70%; inactive = the rest.

What was measured:
[1] = NCI Yeast Anticancer Drug Screen. Data for the rad52 strain (AID 147);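 also: 0% = growth of vehicle-treated control cultures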; settings: S. cerevisiae rad52 mutant growth inhibition, hits give high values
Method in brief: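 DNA repair-defective yeast; compound exposure; growth scored against vehicle controls.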

[2] = NCI Yeast Anticancer Drug Screen. Data for the wt1 strain (AID 149);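 also: 0% = growth of vehicle-treated wt1 cultures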; settings: S. cerevisiae wt1 strain (SPY 50644) growth inhibition, hits give high values
Method in brief: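 Vehicle-normalised growth inhibition; strain wt1; compound exposure.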

[3] = NCI Yeast Anticancer Drug Screen. Data for the rad50EPP+ strain (AID 151);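 also: 0% = growth of vehicle-treated control cultures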; settings: S. cerevisiae rad50 mutant strain, hits give high values
Method in brief: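 rad50EPP+ yeast treated with test compounds. Readout: growth vs vehicle control.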

[4] = NCI Yeast Anticancer Drug Screen. Data for the mgt1 strain (AID 153); settings: S. cerevisiae mgt1 mutant growth inhibition, hits give high values
Method in brief: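 Growth inhibition relative to vehicle controls was scored for the mgt1 yeast strain after compound exposure.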

[5] = NCI Yeast Anticancer Drug Screen. Data for the rad50 strain (AID 155);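 also: 0% = growth of vehicle-only cultures of the same strain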; settings: S. cerevisiae rad50 strain growth inhibition, hits give high values
Method in brief: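 A DNA repair-deficient yeast mutant serves as the test organism; compound-induced growth inhibition is calculated against vehicle-treated cells.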

[6] = NCI Yeast Anticancer Drug Screen. Data for the mec2-1 strain (AID 157); settings: S. cerevisiae mec2-1 strain, hits give high values
Method in brief: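 Growth inhibition is read against vehicle-treated controls after compound exposure of the mec2-1 yeast strain, which is defective in DNA damage repair or cell cycle control.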

[7] = NCI Yeast Anticancer Drug Screen. Data for the rad14 strain (AID 159);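 also: 0% = growth of vehicle-treated control cultures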; settings: S. cerevisiae rad14 strain growth inhibition, hits give high values
Method in brief: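 Vehicle-treated cultures served as the baseline for growth inhibition of a DNA repair-mutant yeast strain exposed to each compound.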

[8] = NCI Yeast Anticancer Drug Screen. Data for the sgs1 mgt1 strain (AID 161);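 also: 0% = growth of cultures given vehicle only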; settings: S. cerevisiae sgs1 mgt1 strain, hits give high values
Method in brief: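 Compounds are added to genetically altered yeast, and growth is compared with cultures given vehicle alone to give percent inhibition.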

[9] = NCI Yeast Anticancer Drug Screen. Data for the CLN2oe strain (AID 163);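 also: 0% = growth of vehicle-only control cultures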; settings: S. cerevisiae CLN2oe strain, hits give high values
Method in brief: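 Compound-treated yeast; growth vs vehicle ctrl = % inhibition. Genetically altered strain (cell-cycle control).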

[10] = NCI Yeast Anticancer Drug Screen. Data for the cln2 rad14 strain (AID 165);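 also: 0% = growth equal to vehicle treated cultures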; settings: S. cerevisiae cln2 rad14 strain, hits give high values
Method in brief: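 Growth inhibition, relative to vehicle-treated controls, is the read-out. The test organism is a yeast strain with defined genetic alterations, cln2 rad14.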

[11] = NCI Yeast Anticancer Drug Screen. Data for the bub3 strain (AID 167); settings: S. cerevisiae bub3 mutant strain, hits give high values
Method in brief: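 Inhibition values come from growth of compound-treated mutant yeast normalised to vehicle-treated controls.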

[12] = NCI Yeast Anticancer Drug Screen. Data for the wt2 strain (AID 169);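 also: 0% = growth of vehicle-treated yeast cultures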; settings: S. cerevisiae wt2 strain growth inhibition, hits give high values
Method in brief: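 Compound exposure of yeast; growth compared with vehicle controls; inhibition reported.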

[13] = NCI Yeast Anticancer Drug Screen. Data for the mlh1 strain (AID 171);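 also: 0% = growth of vehicle-treated control cultures of the same strain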; settings: S. cerevisiae mlh1 strain growth inhibition, hits give high values
Method in brief: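 Compounds are applied to a genetically altered yeast strain, and its growth is compared with that of vehicle-treated cultures to give percent inhibition.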

[14] = NCI Yeast Anticancer Drug Screen. Data for the mlh1 rad18 strain (AID 175); settings: S. cerevisiae mlh1 rad18 strain growth inhibition, hits give high values
Method in brief: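 Cells of a genetically altered yeast strain, deficient in DNA damage repair, were treated with compound. Their growth was then compared with that of vehicle-treated cultures to give inhibition.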

[15] = NCI Yeast Anticancer Drug Screen. Data for the rad18 strain (AID 177); settings: S. cerevisiae rad18 mutant growth inhibition, hits give high values
Method in brief: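 Compounds are applied to a repair-deficient yeast strain, and growth is compared with that of vehicle-treated cultures to give percent inhibition.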

[16] = at 5.0 µM (retest, dose inferred, filed as 0.5)
[17] = at 50.0 µM (retest, dose inferred, filed as 5.0)

Compound: O=C1CC(=O)c2ccccc21
- growth inhibition ([1]; at 1.2 µM): -2%
- growth inhibition ([1]; at 3.7 µM): -1%
- growth inhibition ([1]; at 11.0 µM): 3%
- growth inhibition ([1]; at 33.0 µM): 9%
- growth inhibition ([1]; at 100.0 µM): 50%
- growth inhibition ([2]; at 1.2 µM): 0%
- growth inhibition ([2]; at 3.7 µM): -1%
- growth inhibition ([2]; at 11.0 µM): 0%
- growth inhibition ([2]; at 33.0 µM): 5%
- growth inhibition ([2]; at 100.0 µM): 17%
- growth inhibition ([3]; at 1.2 µM): -3%
- growth inhibition ([3]; at 3.7 µM): -1%
- growth inhibition ([3]; at 11.0 µM): 6%
- growth inhibition ([3]; at 33.0 µM): 18%
- growth inhibition ([3]; at 100.0 µM): 55%
- growth inhibition ([4]; at 1.2 µM): -1%
- growth inhibition ([4]; at 3.7 µM): 0%
- growth inhibition ([4]; at 11.0 µM): 1%
- growth inhibition ([4]; at 33.0 µM): 3%
- growth inhibition ([4]; at 100.0 µM): 72% (active)
- growth inhibition ([5]; at 1.2 µM): 4%
- growth inhibition ([5]; at 3.7 µM): 3%
- growth inhibition [5, 16]: 3%
- growth inhibition ([5]; at 11.0 µM): -9%
- growth inhibition ([5]; at 33.0 µM): 14%
- growth inhibition [5, 17]: 69%
- growth inhibition ([5]; at 50.0 µM): 87.4% (active)
- growth inhibition ([5]; at 100.0 µM): 46%
- growth inhibition ([6]; at 1.2 µM): 1%
- growth inhibition ([6]; at 3.7 µM): 2%
- growth inhibition [6, 16]: 1%
- growth inhibition ([6]; at 11.0 µM): 4%
- growth inhibition ([6]; at 33.0 µM): 10%
- growth inhibition [6, 17]: 53%
- growth inhibition ([6]; at 50.0 µM): 46.3%
- growth inhibition ([6]; at 100.0 µM): 40%
- growth inhibition ([7]; at 1.2 µM): 0%
- growth inhibition ([7]; at 3.7 µM): 3%
- growth inhibition ([7]; at 11.0 µM): 5%
- growth inhibition ([7]; at 33.0 µM): 12%
- growth inhibition ([7]; at 100.0 µM): 56%
- growth inhibition [8, 16]: 3%
- growth inhibition [8, 17]: 12%
- growth inhibition ([8]; at 50.0 µM): 59.7%
- growth inhibition ([9]; at 1.2 µM): -9%
- growth inhibition ([9]; at 3.7 µM): -1%
- growth inhibition ([9]; at 11.0 µM): 3%
- growth inhibition ([9]; at 33.0 µM): 1%
- growth inhibition ([9]; at 100.0 µM): 48%
- growth inhibition [10, 16]: 0%
- growth inhibition [10, 17]: 57%
- growth inhibition ([10]; at 50.0 µM): 70.5% (active)
- growth inhibition ([11]; at 1.2 µM): -2%
- growth inhibition ([11]; at 3.7 µM): -1%
- growth inhibition [11, 16]: -4%
- growth inhibition ([11]; at 11.0 µM): 0%
- growth inhibition ([11]; at 33.0 µM): 3%
- growth inhibition [11, 17]: 6%
- growth inhibition ([11]; at 50.0 µM): 67.9%
- growth inhibition ([11]; at 100.0 µM): 35%
- growth inhibition ([12]; at 1.2 µM): 0%
- growth inhibition ([12]; at 3.7 µM): 8%
- growth inhibition ([12]; at 11.0 µM): 1%
- growth inhibition ([12]; at 33.0 µM): 5%
- growth inhibition ([12]; at 100.0 µM): 37%
- growth inhibition ([13]; at 1.2 µM): -1%
- growth inhibition ([13]; at 3.7 µM): 0%
- growth inhibition ([13]; at 11.0 µM): 2%
- growth inhibition ([13]; at 33.0 µM): 4%
- growth inhibition ([13]; at 100.0 µM): 65%
- growth inhibition [14, 16]: 1%
- growth inhibition [14, 17]: 12%
- growth inhibition ([14]; at 50.0 µM): 70% (active)
- growth inhibition ([15]; at 1.2 µM): -1%
- growth inhibition ([15]; at 3.7 µM): 2%
- growth inhibition ([15]; at 11.0 µM): 7%
- growth inhibition ([15]; at 33.0 µM): 23%
- growth inhibition ([15]; at 100.0 µM): 74% (active)
